Results on 29 compounds are retold here after ChEMBL document CHEMBL4513216, “Probing the Open Global Health Chemical Diversity Library for Multistage-Active Starting Points for Next-Generation Antimalarials” (ACS Infect Dis, 2020).

Among all 68,000 compounds or so, about 2,700 (4%) showed an effect of 50% or more. The sample holds strong results, similar compounds and a random draw of the others, so the mix is not that of the screen.

This assay concerns Plasmodium berghei. Briefly: Screen against P. berghei liver stage (PbLuc), transformed with Luciferase, at 2uM. It counts as functional, HepG2. Conditions: tested at 2 uM.
In the case of `CSCCCNc1ncnc2cccc(F)c12`, the INHIBITION came out at 28.79%.
In the case of `Cc1cnn(CC2CCCCN2CC(=O)NCc2ccccn2)c1` (centres undefined) it was 16.6%.
The value for `CC(C)n1c(=O)c2sccc2n(CC(=O)Nc2ccccc2)c1=O` was 10.62%; that for `Fc1ccc(OCCCNC2=NCCN2)cc1` was 6.36%.
For `CNC(=O)CN1C(=O)CCC12CCCN(CCc1ccccc1)C2` (centres undefined), the INHIBITION turned out to be 0.2%.
The value for `O=C(CCNCc1cccc2c1OCCCO2)NC1CCCC1` was -42.54%; that for `O=C(NC1CCN(c2ccccc2Br)C1)c1c[nH]nn1` (centres undefined) was 53.81%; that for `CC(Cn1cncn1)NC(=O)Nc1ccc(COC2CCCC2)cc1` (centres undefined) was 1.01%.
The value for `Cc1cc(N2CCOC(C(F)(F)F)C2)nc(-c2ccccc2O)n1` (centres undefined) was -43.28%; that for `Cn1ccnc1CN1CCC2(CC1)CC(N1CCCC1)c1ccccc12` (centres undefined) was -11.26%; that for `O=C(c1cncs1)N1CCOCC(Cc2ccccn2)C1` (centres undefined) was -11.3%.
The value for `c1ccc(CN2CCN(C3CCOC4(CCOCC4)C3)CC2)nc1` (centres undefined) was -14.69%; that for `CC(=O)N1CCCN(C(=O)c2cnn(-c3ccccc3Cl)c2)CC1` was 82.5%; that for `CCc1nc2n(n1)CC(NCc1cc(OC)c3c(c1)OCO3)CC2` (centres undefined) was 40.24%.
On to `c1cnn(Cc2ccc(CN3CCC4(CCCNC4)C3)cc2)c1` (centres undefined), for which the INHIBITION turned out to be 0.49%.
With `CCCn1nc2c(cc1=O)CN(CC1CCCCO1)CC2` (centres undefined), the INHIBITION is on record as 28.72%.
As to `Cc1ccc2c(c1)C(=O)NCC1(CCN(C(=O)c3cc(C)no3)CC1)O2`, the INHIBITION amounted to 9.51%.
Regarding `Cc1noc([C@@H]2C[C@H]3OCC[C@H]3N(Cc3ccoc3)C2)n1`, the INHIBITION was found to be 51.26%.
In the case of `Cc1nc(C)c(CC(=O)N2CCC(c3ccn4nccc4n3)CC2)s1` it was 3.58%; in that of `CC(C)NC(=O)C1CCc2nnc(C(C)(C)C)n21` (centres undefined), 12.84%.
In the case of `Cc1c(F)cccc1S(=O)(=O)N(C)CC(C)O` (centres undefined) it was 52.38%; in that of `CN(C)CCNC(=O)c1cc(-c2cnc(N(C)C)nc2)cn1CC1CC1`, 8.88%.
In the case of `Cc1cccc(=O)n1CCC(=O)N1CC[C@@](O)(C2CCC2)[C@H](C)C1` it was -11.55%.
Take `CN(Cc1ccsc1)C(=O)Nc1ccc(S(C)(=O)=O)cc1`: the INHIBITION is reported as -12.75%.
In the case of `Cc1nc(CCN)cc(N2CCC(O)(c3ccccc3)C2)n1` (centres undefined) it was 23.18%; in that of `Cc1nnc(NC(=O)CN2CCCC2c2noc(C3CC3)n2)s1` (centres undefined), -32.11%; in that of `O=C(Nc1ccc(Cl)cc1C(=O)NCCN1CCOCC1)c1ccco1`, 60.47%.
Take `COc1ncccc1NC(=O)N(Cc1ccco1)C1CC1`: the INHIBITION is 20.93%.
In the case of `COc1ccc(S(=O)(=O)NC(=O)COC2CCCC2)cc1` it was -43.47%.
